Results on 20 compounds are retold here after PubChem BioAssay (NCI).

Assay [1] in a line: NCI Yeast Anticancer Drug Screen. Data for the rad50 strain (AID 155).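 Further: 0% = growth of vehicle-only cultures of the same strain.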 The conditions noted are these: S. cerevisiae rad50 strain growth inhibition, hits give high values; at 50.0 µM unless noted. The procedure, abridged:
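Inhibition values express reduced yeast growth in compound-treated cultures relative to vehicle-treated controls.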

Assay [2] in a line: NCI Yeast Anticancer Drug Screen. Data for the mec2-1 strain (AID 157). The settings on record: S. cerevisiae mec2-1 strain, hits give high values; at 50.0 µM unless noted. The procedure, abridged:
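Mutant yeast (mec2-1) grown with compound; growth inhibition relative to vehicle control reported.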

The nature of assay [3]: NCI Yeast Anticancer Drug Screen. Data for the sgs1 mgt1 strain (AID 161).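 Further: 0% = growth of cultures given vehicle only.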 The settings on record: S. cerevisiae sgs1 mgt1 strain, hits give high values; at 50.0 µM unless noted. An outline of the steps:
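Compounds are added to genetically altered yeast, and growth is compared with cultures given vehicle alone to give percent inhibition.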

Assay [4] can be described thus: NCI Yeast Anticancer Drug Screen. Data for the cln2 rad14 strain (AID 165).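 Further: 0% = growth equal to vehicle treated cultures.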 The settings on record: S. cerevisiae cln2 rad14 strain, hits give high values; at 50.0 µM unless noted. An outline of the steps: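 Readout is yeast growth inhibition versus vehicle-treated controls, using a strain with cln2 and rad14 alterations exposed to compound.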
Assay [5] in a line: NCI Yeast Anticancer Drug Screen. Data for the bub3 strain (AID 167). The settings on record: S. cerevisiae bub3 mutant strain, hits give high values; at 50.0 µM unless noted. An outline of the steps:
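Steps: expose the mutant yeast strain to compound; grow alongside vehicle-treated cultures; measure growth; express inhibition against the vehicle cultures.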

Assay [6] can be described thus: NCI Yeast Anticancer Drug Screen. Data for the mlh1 rad18 strain (AID 175). The settings on record: S. cerevisiae mlh1 rad18 strain growth inhibition, hits give high values; at 50.0 µM unless noted. The procedure, abridged:
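Genetically defined yeast (DNA repair-deficient) exposed to compounds; growth inhibition determined relative to vehicle.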

Where “and” joins values, the source holds several entries; their conditions need not be identical. Identical values can stand only once. About 79,000 compounds went through this panel and 15% of them were active in at least one assay; those are over-represented in the sample as a whole. Unmarked numbers belong to inactive results. Calls of active or inactive are those of the source. No stated cut-off is given here; in the data, active means growth inhibition above about 70%; inactive means the rest.

Regarding `O=C1NC(=O)c2c(O)cccc21`, the growth inhibition is 38.5% in assay [1]; 23.6% in assay [2]; 21.1% in assay [3]; 18.2% in assay [4]; 13.4% in assay [5]; 27.9% in assay [6].
As for `Clc1ccc(N=NNc2ccccc2)cc1`, the growth inhibition in assay [1] is 29.6% and 6.7%; in assay [2], -0.85% and -2.8%; in assay [3], -22.9% and -22.1%; in assay [4] it was -30.1% and -10.1%; in assay [5], -20.1% and -6.6%; in assay [6], -16.4% and 30.2%.
As to `Cc1cc(N(CCC#N)CCC#N)ccc1/C=C1/CN(N2C(=O)/C(=C/c3ccc(N(CCC#N)CCC#N)cc3C)N=C2c2ccccc2)C(c2ccccc2)=N1`, the growth inhibition in assay [1] was -2.7%; in assay [2] it was -25.4%; in assay [3] it was -22.6%; in assay [4], 5.6%; in assay [5], -28.8%; in assay [6] it was -11.1%.
For the compound `CCC(/C=C/c1ccc(C)cc1)=N\NC(=O)c1ccccc1`, the growth inhibition in assay [1] was -0.25%; in assay [2], -2.3%; in assay [3] it was -1.1%; in assay [4], 19.2%; in assay [5] it was 3.35%; in assay [6], 3.05%.
Regarding `CCOC(=O)CC(=O)Cc1ccccc1`, the growth inhibition in assay [1] is -23.3%; in assay [2], -16.6%; in assay [3], -6.25%; in assay [4] it was -43.8%; in assay [5], -13.2%; in assay [6], -19.1%.
As to `CC(=O)OC(C(=O)NNC(=O)OC(C)(C)C)c1ccccc1` (stereo not given), the growth inhibition in assay [1] was -35.6%; in assay [2] it was -49.4%; in assay [3], -38%; in assay [4], -19.4%; in assay [5], -13.4%; in assay [6], -29.2%.
Take `O=c1cnn2c(n1)OC1C(O)C(CO)OC12` (stereo not given): the growth inhibition in assay [1] was 3.55%; in assay [2], -2.5%; in assay [3] it was 9.6%; in assay [4], -21.7%; in assay [5] it was -11.7%; in assay [6] it was 22%.
Consider `C=C1CCCC(C)(C)[C@@H]1CC/C(C)=C/Cn1c2cccc(=O)c-2nc2ccccc21`, for which the growth inhibition in assay [1] was 12.8%; in assay [2], 6.75%; in assay [3], 2.15%; in assay [4], 2.4%; in assay [5], -17.4%; in assay [6], 19.2%.
For the compound `CC(=O)c1cc(Cc2cc(C)cc(C)c2O)c(O)c(Cc2cc(C)cc(C)c2O)c1`, the growth inhibition is 18.9% in assay [1]; 11.6% in assay [2]; 28.9% in assay [3]; 33.7% in assay [4]; 17.4% in assay [5]; 4.05% in assay [6].
`CCS(=O)(=O)CC(O)CS(=O)(=O)CC`: the growth inhibition is 6.5% in assay [1]; -6.35% in assay [2]; -38% in assay [3]; -4.95% in assay [4]; -6.35% in assay [5]; -15.4% in assay [6].
In the case of `CCOC(C)(Cc1ccccc1[N+](=O)[O-])OCC`, the growth inhibition was 11.4% in assay [1]; 4.3% in assay [2]; -4.05% in assay [3]; 2.5% in assay [4]; -3.6% in assay [5]; 18.5% in assay [6].
As for `NC1=NC(=O)/C(=C/c2ccccc2[N+](=O)[O-])C(N)=N1`, the growth inhibition is -26.9% in assay [1]; -0.05% in assay [2]; 10.8% in assay [3]; 4.8% in assay [4]; -5.6% in assay [5]; 24.1% in assay [6].
Turning to `CS(=O)(=O)OCCN(CCOS(C)(=O)=O)c1ccc(C=Nc2ccc(C(=O)O)c(O)c2)cc1`, the growth inhibition in assay [1] is 84.3% (active); in assay [2] it was 84.5% (active); in assay [3], 79.5% (active); in assay [4], 78.7% (active); in assay [5], 19.8%; in assay [6], 94% (active).
In the case of `CC1CCC(OC(=O)CCC2CCCCC2)CC1` (stereo not given), the growth inhibition in assay [1] is -1.6%; in assay [2], -12.1%; in assay [3], 4.35%; in assay [4], -34.2%; in assay [5], -12.4%; in assay [6], -18.3%.
On to `CCCCCP(=O)(O)O.[Cu+2]`, for which the growth inhibition in assay [1] is -41.4%; in assay [2] it was -39.6%; in assay [3] it was -9.9%; in assay [4], -40%; in assay [5] it was -31.6%; in assay [6], -14.2%.
Turning to `CCCCCCCCC1OC1CCCCCCCCOCC(O)CO` (stereo not given), the growth inhibition is 18.9% in assay [1]; -9.95% in assay [2]; -1.9% in assay [3]; -1.2% in assay [4]; -0.6% in assay [5]; -1.6% in assay [6].
Consider `Cc1ccc(NC(=O)Oc2ccc(C(C)(C)C)cc2)cc1NC(=O)Oc1ccc(C(C)(C)C)cc1`, for which the growth inhibition in assay [1] is -14.4%; in assay [2] it was -29.4%; in assay [3], -6.35%; in assay [4] it was -4.75%; in assay [5], 10.7%; in assay [6] it was -18.6%.
Turning to `c1ccc(C2c3ccccc3CN2c2ccccc2)cc1` (stereo not given), the growth inhibition in assay [1] was 25.4%; in assay [2], 6.2%; in assay [3] it was 11.4%; in assay [4], 9.4%; in assay [5], 23.1%; in assay [6], 2.35%.
In the case of `COC(=O)c1cc(OCC#CC#CCOc2ccc(O)c(C(=O)OC)c2)ccc1O`, the growth inhibition is 3% in assay [1]; -5.8% in assay [2]; 9.65% in assay [3]; -1.2% in assay [4]; -4.15% in assay [5]; 14.1% in assay [6].
Regarding `Oc1ccccc1/C=N\N=C\NN/C=N/N=C/c1ccccc1O`, the growth inhibition was -8.1% in assay [1]; -0.75% in assay [2]; -4% in assay [3]; 13.8% in assay [4]; 6.4% in assay [5]; 5.55% in assay [6].
